# Assay outcomes as filed in PubChem.
# Hits are enriched below; roughly 4.1% of the tested compounds scored in any of these assays.
# DAX1 inh-1: blocks DAX1 repression of SF-1 activated StAR promoter. HEK293T StAR-luciferase reporter, SF-1/DAX-1 repression relief. inhibition, % at 6.8 µM. hit rate 1.1% among 370,000. AID 652010;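 active means inhibition above the mean over all tested compounds plus 3 SD, cut at about 3.6% in these data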;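 further: 0% = DAX-1 cells with DMSO and 100% = cells lacking DAX-1 with DMSO; higher inhibition means more luminescence from relief of DAX-1 repression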
# DAX1 inh-2: NR0B1 (DAX1) inhibition; P51843; HEK293 Gal4-DAX1 luciferase reporter, luminescence; inhibition, % at 6.75 µM; hit rate 0.99% among 340,000; AID 504766;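 active means inhibition above the mean over all tested compounds plus 3 SD, cut at about 4.2% in these data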;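 further: 0% = DAX1-transfected cells with DMSO and 100% = empty-vector control cells with DMSO; inhibition shows as a rise in luminescence from relieved DAX1 repression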
# ssDAF-12 act: activators of S. stercoralis DAF-12 nuclear receptor | HEK293 ssDAF-12/GRIP1 lit1-tk-luc reporter, luminescence; % of 3 µM dafachronic acid response | activation, % at 6.8 µM | hit rate 1% among 370,000 | AID 652126;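 active means activation above the mean over all tested compounds plus 3 SD, cut at about 0.9% in these data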;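 further: 0% = DMSO-only wells and 100% = 3 µM delta7-dafachronic acid wells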
# hcDAF-12 act: activators of H. contortus DAF-12 nuclear receptor; HEK293 hcDAF-12 lit1-tk-luc reporter, luminescence; 0% DMSO, 100% Δ7-dafachronic acid; activation, % at 6.8 µM; hit rate 1.4% among 370,000;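 active means activation above the mean of all tested compounds plus 3 SD, cut at about 5.5% in these data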;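 further: 100% = response to 3 µM Δ7-dafachronic acid high control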
# hgDAF-12 ag: hgDAF-12 agonism, primary luciferase screen; activation, % at 6.8 µM; AID 687014; HEK293 GAL4-hgDAF12 UAS-luciferase reporter, agonist luminescence; normalized to butyrate control; hit rate 1.8% among 370,000;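 active means activation above a cutoff set at the mean of all screened compounds plus 3 SD, cut at about 10% in these data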;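 further: 0% = DMSO wells and 100% = sodium butyrate wells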
# DAX1 conf: confirmation of human DAX1 (NR0B1) inhibitors | shares compounds with DAX1 inh-1 | HEK293T StAR-promoter luciferase reporter, SF-1/DAX-1 repression | inhibition, % at 6.8 µM | hit rate 87% among 2,400 | AID 652134;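 active means inhibition above the average of every tested compound plus 3 SD, cut at about 3.8% in these data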;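 further: 0% = DAX-1 cells with DMSO and 100% = no DAX-1 control cells with DMSO; active compounds raise luminescence by relieving repression of the StAR reporter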
# Target sequence (P51843 whole entry, looked up): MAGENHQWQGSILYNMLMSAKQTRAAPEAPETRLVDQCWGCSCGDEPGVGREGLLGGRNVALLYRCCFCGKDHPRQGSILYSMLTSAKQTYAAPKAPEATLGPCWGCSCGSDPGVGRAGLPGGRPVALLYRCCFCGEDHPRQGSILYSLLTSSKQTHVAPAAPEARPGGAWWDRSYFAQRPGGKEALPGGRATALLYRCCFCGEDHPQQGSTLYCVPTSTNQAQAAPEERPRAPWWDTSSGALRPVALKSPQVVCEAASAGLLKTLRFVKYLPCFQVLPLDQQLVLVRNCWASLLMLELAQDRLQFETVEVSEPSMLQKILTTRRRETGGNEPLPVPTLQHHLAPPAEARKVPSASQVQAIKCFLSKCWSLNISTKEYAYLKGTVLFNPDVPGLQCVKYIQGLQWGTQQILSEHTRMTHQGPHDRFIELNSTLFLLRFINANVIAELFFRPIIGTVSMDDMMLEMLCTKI
# SF1 mutant ctr: counter-screen for DAX1 inhibitors: nonselective inhibitors with SF-1 AF2 mutant. shares compounds with DAX1 inh-1. HEK293 StAR-luciferase, luminescence. inhibition, % at 6.8 µM. hit rate 78% among 2,400;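 active means inhibition above the mean of all tested compounds plus 3 SD, cut at about 3% in these data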;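 further: 0% = DAX-1 transfected cells with DMSO and 100% = cells without DAX-1 with DMSO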
# Starred values were filed as active, the others as inactive; x = no result shown.
SMILES,DAX1 inh-1,DAX1 inh-2,ssDAF-12 act,hcDAF-12 act,hgDAF-12 ag,DAX1 conf,SF1 mutant ctr
O=c1[nH]n(-c2ccc(F)cc2)c2ncccc12,0.2,0.0,-1.0,-0.6,-0.2,x,x
CC(=Nc1ccccc1)C1=C(O)C(Cc2ccccc2)NC1=O (stereo unspecified),8.2*,2.3,0.6,4.4,4.5,30.8*,-4.8
COc1ccc(Cc2c(-c3ccc(C)cc3)nc3ccc(Cl)cn23)c(C)c1,5.7*,x,0.2,1.8,13.0*,6.5*,4.9*
Cc1ccc(NC(=O)COC(=O)CCC(=O)c2cccs2)c(Br)c1,0.9,0.3,-1.5,-0.7,1.5,x,x
CCOC(=O)c1csc(NC(=O)c2cccs2)n1,8.7*,1.5,0.1,4.0,9.6,10.4*,6.7*
COc1cc2c(c(OC)c1OC)-c1ccc(OC)c(=O)cc1C(NC(=O)c1ccccc1)CC2 (stereo unspecified),4.7*,1.0,-0.7,0.6,-5.1,15.6*,-6.2
O=C([C@@H]1C[C@H]1c1ccccc1)N1CC[C@H]2[C@H](CCCN2Cc2cc(F)cc(F)c2)C1,-0.8,x,-1.6,-2.3,-0.7,x,x
COc1ccc(C(CNC(=O)c2oc3ccc(OC)cc3c2C)N2CCCC2)cc1 (stereo unspecified),5.0*,0.2,-1.1,0.3,1.8,6.1*,4.2*
CN(N=O)c1ccc(C=C2C=Cc3ccccc32)cc1,6.3*,5.0*,1.0*,7.4*,10.8*,11.8*,6.8*
O=c1[nH]c(=O)n([C@H]2C[C@H](O)[C@@H](CO)O2)cc1I,5.6*,0.2,0.1,1.3,10.0,14.2*,6.1*
CN1CCCN(Cc2cccc3ccccc23)CC1,0.0,0.3,-1.3,1.9,-0.4,x,x
CC(C)C[C@@H]1Cc2[nH]c(=S)[nH]c(=O)c2[C@H](C)O1,5.8*,x,-1.1,-1.0,0.8,2.9,0.8
Cc1ccccc1NC(=O)NC1(C(=O)N2CCOCC2)CCCCC1,0.4,0.4,-1.0,0.1,-2.2,x,x
CCOC(=O)[C@@H]1[C@H]2COc3ccccc3[C@@H]2N2C(=O)N(c3ccc(Cl)cc3)C(=O)[C@]12C,-1.0,0.4,-1.0,-1.4,-0.2,x,x
CC(C(=O)Nc1ccc2[nH]c(=O)[nH]c2c1)N1CCN(Cc2ccc3c(c2)OCO3)CC1 (stereo unspecified),1.5,0.1,-1.5,-2.0,-3.9,x,x
COc1ccc2oc(C(=O)N3CCc4ccccc43)c(C)c2c1,10.7*,-1.6,0.7,3.9,7.2,15.4*,5.3*
CCN(CC)c1ccc(C(=O)O)cc1,0.5,-1.3,-0.2,0.1,1.2,x,x
Cc1ccc(NC(=O)COC(=O)c2cccc(S(=O)(=O)N3CCCCCC3)c2)cc1,-0.6,1.4,-1.3,-2.1,-3.2,x,x
O=C(c1ccc(-c2ccccc2Cl)o1)N1CCC1,5.1*,0.8,-0.1,1.1,8.3,5.7*,4.3*
O=C(CSc1ccccn1)Nc1nc2ccccc2s1,-0.2,1.8,-1.8,4.8,9.7,x,x
CN(C)c1ccc(C(=O)NN2C(=O)c3ccccc3C2=O)cc1,-0.2,0.0,-1.2,-0.2,10.7*,x,x
Cc1cccc2c1-c1sc(C(=O)N3CCCCC3)cc1CO2,5.3*,3.4,0.1,2.7,7.2,9.6*,5.7*
CC(C)c1nnc(NC(=O)c2ccc3ccccc3c2)s1,11.8*,1.6,0.0,5.7*,12.8*,12.6*,8.1*
O=C(c1ccccc1)c1cc(Cl)ccc1N1C(=O)C=CC1=O,-0.1,-3.2,-2.2,-0.6,-2.2,x,x
COc1ccc(-n2ncc3c(N4CCC(C)CC4)ncnc32)cc1,6.6*,-1.2,0.7,6.5*,10.5*,12.4*,4.5*
SMILES,DAX1 inh-1,DAX1 inh-2,ssDAF-12 act,hcDAF-12 act,hgDAF-12 ag,DAX1 conf,SF1 mutant ctr
O=C(NCC1CCCO1)c1ccc(-c2ccccc2Cl)o1 (stereo unspecified),7.3*,2.3,-0.3,2.5,13.2*,10.9*,6.0*
CCc1nc2ccc(C(=O)Nc3cccc(OC)c3)cn2c1N(CC)CCOC,-1.1,x,-1.3,-2.4,-2.1,x,x
COc1ccccc1N1CCN(C(=O)c2cc3ccccc3[nH]2)CC1,1.8,-1.8,-0.9,-0.1,-1.2,x,x
COc1cccc(NC(=O)[C@H](NC(=O)[C@@H]2Cc3ccccc3CN2)c2ccccc2)c1,4.9*,-0.1,-0.4,2.5,6.2,4.1*,2.8
COC(=O)[C@]12C[C@H](CC(=O)NCc3cccc(C(F)(F)F)c3)C(=O)N(Cc3ccco3)C1=C[C@H](C1CCCC1)O[C@@H]2C,-1.6,x,0.0,-2.5,-2.6,x,x
COc1ccc2oc(C(=O)NCCC(C)C)c(C)c2c1,6.1*,1.8,0.4,5.0,9.2,14.1*,6.2*
Cc1c(C(=O)N2CCCCC2)oc2ccc(Br)cc12,5.5*,0.3,0.7,1.1,11.2*,5.8*,4.0*
O=C(Nc1ccccn1)c1ccc(Cl)s1,5.2*,1.9,-0.4,1.3,12.2*,7.0*,6.2*
Cc1cccc2nc(CNC(=O)C3CCC(=O)N(Cc4ccccc4F)C3)cn12 (stereo unspecified),-1.1,1.0,-0.6,-0.3,-0.7,x,x
c1ccc(CN2CCC3CC2c2cc(N4CCCCC4)ccc23)cc1 (stereo unspecified),-0.4,0.3,-1.0,-2.0,2.7,x,x
Cc1cccc(CN2CCCC(C(=O)Nc3ccc(-c4cscn4)cc3)C2)c1 (stereo unspecified),4.6*,0.0,-1.1,-2.7,1.8,2.7,-0.7
COc1cc2ccccc2cc1C(=O)Nc1ccc(C)cn1,5.5*,1.2,0.2,5.7*,11.0*,13.1*,6.8*
CCn1nc(C)cc1C(=O)N1CCCC(N2CCN(Cc3ccc4c(c3)OCO4)CC2)C1 (stereo unspecified),-0.6,-0.2,-1.4,-3.2,-0.3,x,x
CC(=O)c1ccc(Nc2cc(C)nc3ccccc23)cc1,-1.0,-2.0,-1.4,-1.9,-4.0,x,x
O=C(NCCc1ccccn1)c1ccc2c(c1)ncn2C1CCCCC1,-0.2,x,0.3,1.2,2.6,x,x
CSc1ccc(/C=C/C(=O)NC(=O)c2ccccc2O)cc1,4.9*,1.0,-0.3,4.4,12.9*,8.8*,5.8*
Cn1cccc1/C=N/NC(=O)c1cccs1,5.5*,2.4,0.1,0.5,10.9*,5.7*,3.7*
Cc1ccc(Nc2nnc(SCC(=O)Nc3ccccc3[N+](=O)[O-])s2)cc1,-0.9,-1.7,-0.6,-1.4,-1.1,x,x
CCOc1ccc(CNC(=O)C2CCCN(S(=O)(=O)N3CC(C)CC(C)C3)C2)cc1OC (stereo unspecified),-1.1,-0.6,-1.3,-2.4,3.0,x,x
CC1=C(/C=C/C(C)=C/C=C/C(C)=C\C(=O)O)C(C)(C)CCC1,5.9*,-1.4,-1.4,-2.8,-4.9,17.9*,7.5*
